Sampled rows, rich in hits. Any-hit rate of the full collection: about 6%.
Tau FP inhib – inhibitors of human tau fibril formation | K18 P301L tau heparin fibrillization, Alexa594 FP, 6 h | P10636 | actives 0.39% (n = 280,000) | AID 1468 | Potency, µM (highest dose often 57.7 µM), for the others: at the top dose activity, negative = inhibition, actives largely listed as inhibitors; note: nearly all actives have a fitted effect of over 55% in size
Target sequence (P10636 561-689 P618L limits assumed): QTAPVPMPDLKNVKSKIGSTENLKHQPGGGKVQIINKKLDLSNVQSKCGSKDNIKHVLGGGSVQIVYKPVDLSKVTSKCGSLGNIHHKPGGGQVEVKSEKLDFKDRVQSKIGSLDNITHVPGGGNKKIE
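Quantitative HTS format: compounds meet 15 uM recombinant K18 P301L tau and Alexa 594-tau tracer in 100 mM sodium acetate pH 7; 20 uM heparin triggers fibrillization at 37 C over 6 hr; FP gives the signal.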
Sfp PPTase inh – blocks B. subtilis Sfp PPTase activity | actives 3.5% (n = 310,000) | Biochemical Sfp PPTase activity, qHTS | Q9F4F7 | Potency, µM, for the others: largest response in the series, negative = inhibition, hits mostly inhibitors | AID 1490;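 note: the enzyme is Sfp with the accession as filed and its product quenches rhodamine fluorescence; 0% = enzyme reaction without inhibitor and -100% = no enzyme wells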
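Fluorescence-quenching assay: 15 nM Sfp-PPTase preincubated 15 min at room temperature with compound, then 5 uM rhodamine-CoA and 12.5 uM BHQ-2-labelled YbbR peptide added. Fluorescence (ex 525/em 598 nm) read at start and after 30 min; difference gives rate.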
PLK1 PBD block – blocks phosphopeptide binding to human PLK1 polo-box domain. P53350. Plk1 PBD binding of FITC phosphopeptide, fluorescence polarization. Potency, µM, for inactives: max response, negative = inhibition, actives largely listed as inhibitors. actives 2.8% (n = 360,000); note: series mostly up to about 57 µM; nearly all actives have a fitted effect of over 65% in size
Target sequence (P53350 whole entry, looked up, the tested form may be a part): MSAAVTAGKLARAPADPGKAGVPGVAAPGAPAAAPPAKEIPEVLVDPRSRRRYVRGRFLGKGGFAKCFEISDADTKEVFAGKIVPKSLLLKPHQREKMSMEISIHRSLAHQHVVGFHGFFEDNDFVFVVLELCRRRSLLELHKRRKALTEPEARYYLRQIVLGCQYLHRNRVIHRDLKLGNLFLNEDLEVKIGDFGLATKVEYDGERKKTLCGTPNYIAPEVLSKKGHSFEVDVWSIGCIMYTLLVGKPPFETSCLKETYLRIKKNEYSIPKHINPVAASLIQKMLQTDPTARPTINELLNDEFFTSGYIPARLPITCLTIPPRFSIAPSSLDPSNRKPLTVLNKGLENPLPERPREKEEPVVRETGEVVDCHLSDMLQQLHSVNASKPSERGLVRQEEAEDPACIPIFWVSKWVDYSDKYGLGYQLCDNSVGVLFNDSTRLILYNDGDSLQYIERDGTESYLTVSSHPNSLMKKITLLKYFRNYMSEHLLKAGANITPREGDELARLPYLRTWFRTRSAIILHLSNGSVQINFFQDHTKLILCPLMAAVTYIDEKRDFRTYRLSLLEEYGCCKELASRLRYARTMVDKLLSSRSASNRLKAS
Tau ThT inhib – tau fibrillization inhibition (ThT binding); Potency, µM (series often up to 57.4 µM), inactives show at the top dose activity, negative = inhibition, usual class: inhibitors; recombinant tau K18 P301L, heparin-induced fibrillization, ThT fluorescence; AID 1460; actives 2.1% (n = 270,000); note: nearly all actives have a fitted effect of over 55% in size
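Aggregation was driven by heparin (20 uM final) acting on recombinant tau […] bearing P301L in 100 mM sodium acetate pH 7; fibrils were detected with Thioflavin T.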
VDR inh – inhibitors of human vitamin D receptor; Potency, µM, for inactives: max response, negative = inhibition, actives largely listed as inhibitors; AID 504847; P11473; VDR-SRC2-3 peptide fluorescence polarization, 2 h; actives 0.93% (n = 400,000)
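Fluorescence polarization assay of small-molecule disruption of VDR binding to coregulator peptide SRC2-3. Compounds and controls pin-transferred, then read after 2 h incubation at ambient room temperature.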
Tau fluor counter – counter-screen for tau fibril formation inhibitors; actives 0.93% (n = 280,000); tau K18 P301L Alexa594 fluorescence, heparin fibrillization; Potency, µM (highest dose often 57.7 µM), without a hit: top-dose activity change, negative = decrease; note: nearly all actives have a fitted effect of over 55% in size
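Human tau K18 P301L (15 uM unlabeled, 0.24 uM Alexa 594-labeled) in 100 mM sodium acetate pH 7 with 20 uM heparin, 6 hr at 37 C. ThT 30 uM added, 1 hr ambient; Alexa 594 FP and total fluorescence read at 555/632 nm.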
Numbers without * were called inactive; ? = inconclusive; . = no result given; [ ] = another dose, or the depositor's remark. Calls come from the whole dose curve; as a rule, active = well fitted curve in the direction sought with a large enough effect; inconclusive = small, poorly fitted or top-dose-only effect, or another doubt; inactive = no such curve, though single readings can be large; an effect the other way counts as inactive or inconclusive. Unless noted, % is set by controls: 0 for no effect and ±100 for the full control effect; potency is the fitted concentration of half-maximal effect.

SMILES | Tau FP inhib | Sfp PPTase inh | PLK1 PBD block | Tau ThT inhib | VDR inh | Tau fluor counter
Cc1ccc(C(=O)Nc2cc(S(=O)(=O)N3CCOCC3)ccc2N2CCCC2)cc1 | . | . | 0.6% | . | 0.3% | .
Cc1ccc(NC(=O)CN2C(=O)S/C(=C\c3cccn3C)C2=O)cc1 | -10.5% | -20.2% | 0.4% | -1.0% | 3.4% | -14.4%
CCC(C)NC(=O)c1c(N)n(/N=C/c2ccccn2)c2nc3ccccc3nc12 (stereo not given) | 7.9% | 10µM* | -4.8% | ? | 16.2% | -29.9%
CC(=O)c1ccc(-c2cnc3c(NC=O)cc(-c4ccccc4Oc4ccccc4)cn23)cc1 | . | . | 2.8% | . | . | .
COc1ccccc1NC(=O)CSc1nc2c(sc3ccccc32)c(=O)n1CCN(C)C | ? | 39.8µM* | ? | ? | 79.4µM* | -14.0%
O=C(Nc1ccccc1Br)N1CCC(CN2CCCC2)CC1 | ? | . | . | ? | 6.5% | -12.3%
Nc1cc(S(=O)(=O)Nc2ccccc2Cl)ccc1N1CCCC1 | 14.1% | -3.7% | -6.0% | -7.0% | 10.3% | -23.9%
CCN(CC)CCNc1nc(-c2ccco2)c2c(c1C#N)CC(C)(C)OC2 | 9.0% | 4.6% | -5.2% | -4.1% | 1.3% | 2.2%
COc1ccc(-c2cn3nc(N4CCCC(C(=O)Nc5ccccc5OC)C4)sc3n2)cc1 (stereo not given) | 4.7% | . | . | ? | 6.0% | ?
NS(=O)(=O)c1cc(C(=O)N=Nc2c(O)[nH]c3ccccc23)ccc1Cl | 0.6% | -2.9% | 1.4% | 14.1µM* | -2.6% | -29.8%
Cc1nc(SCc2cc(=O)c3cccc(F)c3[nH]2)n[nH]1 | 0.1% | . | . | 0.3% | 4.7% | 0.0%
CN1C(=O)/C(=C\C(=O)c2cccs2)c2ccccc21 | 1.4% | 44.7µM* | 16.8µM* | ? | 28.2µM* | -3.1%
CCN=c1scc(-c2ccco2)n1/N=C/c1ccc(O)cc1 | 8.2% | 35.5µM* | -9.7% | 7.08µM* | -17.0% | 14.1µM*[quencher]
COc1cc(C/C=C\c2ccccc2)c(OC)cc1O | ? | 44.7µM* | . | 20µM* | 44.7µM* | ?
CCCCc1ccc(NC(=S)NCc2ccc(OC)cc2)cc1 | -7.5% | 4.9% | -25.9% | -4.7% | -12.4% | -25.6%
C/C(=N\NC(=O)c1cc(-c2cccc([N+](=O)[O-])c2)n[nH]1)c1ccccc1O | -5.2% | -5.0% | -16.6% | 2µM* | -7.8% | ?
O=C1CC(c2ccc(Cl)cc2)CC(=O)C1CS(=O)(=O)c1ccccc1 (stereo not given) | 3.9% | -94.3% | 26.7µM* | ? | ? | -13.9%
COCCCNc1oc(-c2ccccc2F)nc1C#N | -3.1% | 4.9% | 23.8µM* | ? | ? | -23.2%
O=C(OCC(=O)N1CCC(Cc2ccccc2)CC1)c1ccc(O)cc1 | . | . | -12.8% | . | . | .
COc1ccc(N)cc1-n1c(C)ccc1C | ? | -6.4% | ? | 3.16µM* | 23.0% | ?
Nc1ccc(Nc2nc(-c3cc4ccccc4oc3=O)cs2)cc1 | 13.3% | 6.5% | 9.7% | ? | 11.9% | 8.91µM*[quencher]
COc1ccc(NC(=O)N(C)C[C@H]2Oc3ccc(NC(=O)NC4CCCCC4)cc3C(=O)N([C@H](C)CO)C[C@@H]2C)cc1 | . | . | -3.0% | . | -7.7% | .
Cc1ccccc1-n1c(=O)cc(N2CCc3ccccc32)[nH]c1=O | 2.3% | 56.2µM* | -19.2% | -17.0% | -6.5% | -3.7%
CCN(CC)c1ccc(C2Nc3cccc4cccc(c34)N2)c(O)c1 | -16.1% | -14.0% | 4.9% | 15.8µM* | 13.4% | 14.1µM*[quencher]
O=S(=O)(c1cccc(NC(=S)Nc2ccc(Br)cc2Cl)c1)N1CCOCC1 | ? | 44.7µM* | -24.6% | 2.9% | -4.8% | -26.1%
SMILES | Tau FP inhib | Sfp PPTase inh | PLK1 PBD block | Tau ThT inhib | VDR inh | Tau fluor counter
Cc1cc(C(=O)CSc2nc3ccccc3n2CCC#N)c(C)n1Cc1cccs1 | -3.6% | -3.8% | -5.3% | -6.0% | 15.0% | -13.4%
N#C/C(=C\c1ccc(O)c(O)c1)C(=O)Nc1cccc2ncccc12 | . | -27.2% | -9.7% | . | ? | .
COc1ccc(NC(=O)C2(C)CCN2CCOc2ccccc2)cc1OC (stereo not given) | . | . | -9.4% | . | . | .
O=[N+]([O-])c1cc(Cl)ccc1N1CCOCC1 | -1.7% | -1.9% | -14.2% | -0.1% | -0.7% | 7.6%
COC(=O)C1=C(C)N(Cc2ccccc2)[C@]23O[C@](C(=O)OC)(C(=O)N2C1c1ccccc1)C(C(=O)OC)=C3C(=O)OC (stereo not given in full) | -3.4%[11.6 µM] | -6.2% | . | -19.0%[11.5 µM] | . | -16.3%[11.6 µM]
COc1ccc(C(=O)Nc2ccc(NC(=O)c3cccs3)cc2)cc1Cl | -8.3% | -9.2% | 3.77µM* | ? | ? | -9.6%
COC(=O)CN1C(=O)C2(C(C#N)=C(N)Oc3n[nH]c(-c4cccs4)c32)c2ccccc21 (stereo not given) | -8.7% | -5.5% | -5.5% | -7.6% | 7.7% | -6.4%
CC(C)=CCC1C(=O)N(c2ccccc2)N(c2ccccc2)C1=O | . | -6.9% | . | . | 25.1µM* | .
COc1ccc(C(=O)Nc2ccnn2C2CCN(Cc3cnn(C)c3)CC2)cc1 | . | 4.8% | 26.7µM* | . | -15.2% | .
COc1cc2c3nc4n(c(=O)c3n(CC(=O)NCC3CCCO3)c2cc1OC)CCS4 (stereo not given) | . | 3.0% | -1.1% | . | -2.4% | .
CC[C@H]1C(c2ccccc2)=NN(c2ccccc2)[C@@H]1CO | ? | -2.9% | . | -18.9%[81.4 µM] | -15.4% | ?
COc1ccc(/C=N/NC(=O)c2ccc3ccccc3c2)cc1OS(=O)(=O)c1ccc(NC(C)=O)cc1 | 12.6µM* | 21.3% | -6.5% | 7.7% | 13.6% | ?
Cc1ccc(/C=C/C(=O)Nc2cccc(S(=O)(=O)N3CCOCC3)c2)o1 | ? | 12.6µM* | -15.3% | 6.0% | -8.7% | 5.4%
FC(F)(F)c1nc2cc3nc4ccccc4[nH]c3cc2n1 | ? | 1.6% | 0.8% | 5.01µM* | ? | -29.8%
CC(=O)Nc1ccc(NC(=O)/C=C/c2ccccc2)cc1 | 2.9% | 3.9% | 1.8% | -11.9% | 16.1% | -7.8%
NC(=O)CSc1ccc2nnc(-c3ccncc3)n2n1 | . | . | . | . | -20.1% | .
CCN1CCC[C@H]1CNCCCn1cnc2c(SC)ncnc21 | . | . | -0.8% | . | . | .
CCOC(=O)c1c(NC(=O)c2nn(CC)cc2Br)sc2c1CCCCC2 | -15.5% | 20µM* | -17.1% | ? | 1.0% | -26.2%
COc1ccc(/C=C(\C#N)C(=O)c2cccn2C)cc1 | . | -4.5% | -9.6% | . | -8.2% | .
CC(=O)c1ccc(Nc2nc(C(N)COCc3ccccc3)cs2)cc1 (stereo not given) | . | . | 3.2% | . | . | .
CN(Cc1ccccc1)C1(CNC(=O)CCC(F)(F)F)Cc2ccccc2C1 | . | 17.9% | -5.4% | . | -3.4% | .
CCCCCC1CC(CC/C(C)=N/NC(N)=O)C(=O)O1 (stereo not given) | 7.3% | 15.8% | -1.1% | -2.9% | -4.6% | -9.9%
OCCN1CCN(c2ncnc3c2c(-c2ccccc2)cn3-c2ccc(Br)cc2)CC1 | -0.2% | 22.4µM* | -0.2% | ? | -9.9% | -7.4%
CC(Oc1cccnc1[N+](=O)[O-])C(=O)Nc1cccc(Cl)c1 (stereo not given) | . | . | 0.6% | . | 2.8% | .
COc1ccc(OCc2nnc(SCC(=O)N(C)Cc3ccccc3)n2N)cc1 | -4.4% | 25.1µM* | 10.6µM* | -11.2% | 79.4µM* | -1.6%
CCC(=O)C1=C(c2ccc(F)cc2)N(C(=O)CC)n2cnnc2S1 | ? | . | . | 10µM* | -1.4% | -27.9%
Cc1ccc(/C=C/C(=O)Nc2ncc(C)s2)o1 | -13.4% | 12.6µM* | -8.6% | ? | -26.7% | -18.4%

Compound activity: PubChem BioAssay, National Center for Advancing Translational Sciences (NCATS)
